From publication PMC7862700, “An all-to-all approach to the identification of sequence-specific readers for epigenetic DNA modifications on cytosine” come the findings set out here.

Common to all, as to experiment: DAPPL (digital affinity profiling via proximity ligation, sequencing); 10 mM Tris-HCl pH 7.5, 50 mM NaCl, 1 mM DTT, 4% glycerol, room temperature, 30 min; GST-TFs on glutathione beads, 16-mer random dsDNA library, 0.1% formaldehyde crosslink after washing; high values mean tight binding
Settings in all cases: protein: recombinant; tags: N-terminal GST; dsDNA, one strand shown

For one experiment, the target named is T1, FLI1 (Homo sapiens, UniProt Q01543 1-452).
T1 sequence: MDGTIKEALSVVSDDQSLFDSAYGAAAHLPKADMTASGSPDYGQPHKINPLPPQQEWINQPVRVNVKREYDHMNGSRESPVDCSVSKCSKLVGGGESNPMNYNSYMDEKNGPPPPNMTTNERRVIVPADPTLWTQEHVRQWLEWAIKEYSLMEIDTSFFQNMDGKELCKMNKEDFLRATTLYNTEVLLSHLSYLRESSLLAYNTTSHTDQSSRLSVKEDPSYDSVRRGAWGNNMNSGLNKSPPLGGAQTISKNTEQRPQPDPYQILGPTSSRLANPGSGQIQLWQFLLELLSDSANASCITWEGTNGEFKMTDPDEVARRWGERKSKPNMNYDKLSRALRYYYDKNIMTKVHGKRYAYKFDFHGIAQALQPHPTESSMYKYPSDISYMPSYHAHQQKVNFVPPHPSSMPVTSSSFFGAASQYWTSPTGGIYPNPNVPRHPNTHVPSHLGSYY
In outline:
(§1)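 Each value of binding signal is a hexamer's read frequency for a factor divided by the same hexamer's frequency in the tag-only sample. Barcoded, bead-captured GST fusions of human transcription factors made in yeast were pooled with that sample and incubated with 200 nmole of a random double-stranded 16-mer DNA library in Tris/NaCl/DTT/glycerol buffer at room temperature for 30 min. Washing, 0.1% formaldehyde crosslinking, proximity ligation, PCR and Illumina NextSeq500 sequencing followed.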

In another experiment the target is T2, SPIC (Homo sapiens, UniProt Q8N5J4 1-248).
T2 sequence: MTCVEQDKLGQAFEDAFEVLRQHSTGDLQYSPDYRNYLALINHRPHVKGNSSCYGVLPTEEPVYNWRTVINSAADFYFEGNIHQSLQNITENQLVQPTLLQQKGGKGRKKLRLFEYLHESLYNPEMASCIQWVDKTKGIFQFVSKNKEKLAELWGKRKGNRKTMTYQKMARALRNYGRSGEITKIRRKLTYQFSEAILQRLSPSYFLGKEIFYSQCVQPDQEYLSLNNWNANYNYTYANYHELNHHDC
In outline: as §1

In another experiment the target is T3, ETV7 (Homo sapiens, UniProt Q9Y603 1-341).
T3 sequence: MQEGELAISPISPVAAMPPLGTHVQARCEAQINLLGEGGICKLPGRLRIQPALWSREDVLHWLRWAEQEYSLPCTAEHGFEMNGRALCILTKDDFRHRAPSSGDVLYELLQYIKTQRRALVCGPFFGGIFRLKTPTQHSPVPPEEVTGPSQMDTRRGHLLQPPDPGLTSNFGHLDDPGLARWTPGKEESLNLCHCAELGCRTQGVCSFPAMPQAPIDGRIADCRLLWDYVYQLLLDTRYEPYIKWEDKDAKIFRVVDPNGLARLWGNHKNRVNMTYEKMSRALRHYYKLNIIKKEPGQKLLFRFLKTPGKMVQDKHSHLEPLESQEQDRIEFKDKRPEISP
The method, boiled down:
as §1

Another experiment addresses T4, ETV3 (Homo sapiens, UniProt P41162-2 1-143).
T4 sequence: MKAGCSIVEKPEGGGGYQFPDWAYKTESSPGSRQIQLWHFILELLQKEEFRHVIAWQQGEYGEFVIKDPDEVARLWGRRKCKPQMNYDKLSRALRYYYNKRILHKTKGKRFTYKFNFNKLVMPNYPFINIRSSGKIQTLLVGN
The method, boiled down:
as §1

The target of another experiment is T5, GABPA (Homo sapiens, UniProt Q06546 1-454).
T5 sequence: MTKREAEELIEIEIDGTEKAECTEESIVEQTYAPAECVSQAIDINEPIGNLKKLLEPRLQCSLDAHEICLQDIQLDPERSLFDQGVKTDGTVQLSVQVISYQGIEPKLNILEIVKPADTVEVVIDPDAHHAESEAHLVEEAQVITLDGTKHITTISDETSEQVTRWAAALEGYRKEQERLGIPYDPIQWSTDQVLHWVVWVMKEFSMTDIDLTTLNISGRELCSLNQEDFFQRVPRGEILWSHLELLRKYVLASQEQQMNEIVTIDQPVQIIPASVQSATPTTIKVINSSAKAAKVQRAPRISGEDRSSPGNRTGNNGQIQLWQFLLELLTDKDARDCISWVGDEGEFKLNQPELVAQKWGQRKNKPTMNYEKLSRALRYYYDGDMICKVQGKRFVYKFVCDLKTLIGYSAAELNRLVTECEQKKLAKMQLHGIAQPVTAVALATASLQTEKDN
In outline:
as §1

In a further experiment the target is T6, EHF (Homo sapiens, UniProt Q9NZC4 1-300).
T6 sequence: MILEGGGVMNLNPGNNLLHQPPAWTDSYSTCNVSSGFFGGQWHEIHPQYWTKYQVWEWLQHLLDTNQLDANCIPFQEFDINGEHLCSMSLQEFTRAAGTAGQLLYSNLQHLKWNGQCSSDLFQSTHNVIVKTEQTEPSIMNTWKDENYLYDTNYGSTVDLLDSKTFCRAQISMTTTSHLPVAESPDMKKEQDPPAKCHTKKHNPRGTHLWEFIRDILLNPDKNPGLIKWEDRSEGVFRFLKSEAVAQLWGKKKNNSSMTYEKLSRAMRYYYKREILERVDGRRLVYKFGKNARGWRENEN
The method, boiled down: as §1

For a further experiment, the target named is T7, ELK3 (Homo sapiens, UniProt P41970 1-407).
T7 sequence: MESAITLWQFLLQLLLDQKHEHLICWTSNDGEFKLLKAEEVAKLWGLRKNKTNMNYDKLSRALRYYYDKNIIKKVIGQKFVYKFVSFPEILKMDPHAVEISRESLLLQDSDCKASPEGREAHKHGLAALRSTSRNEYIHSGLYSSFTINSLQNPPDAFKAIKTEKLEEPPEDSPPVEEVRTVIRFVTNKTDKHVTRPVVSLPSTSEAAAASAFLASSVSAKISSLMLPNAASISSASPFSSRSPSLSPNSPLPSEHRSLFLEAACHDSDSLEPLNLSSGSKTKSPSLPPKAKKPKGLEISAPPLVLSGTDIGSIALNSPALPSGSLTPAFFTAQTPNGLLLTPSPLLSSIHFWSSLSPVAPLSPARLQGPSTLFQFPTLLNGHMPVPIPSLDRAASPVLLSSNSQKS
In outline: as §1

The target in another experiment is ELF4 (Homo sapiens, UniProt Q99607 1-663). In outline: as §1
For another experiment, the target named is T8, ELF3 (Homo sapiens, UniProt P78545 1-371).
T8 sequence: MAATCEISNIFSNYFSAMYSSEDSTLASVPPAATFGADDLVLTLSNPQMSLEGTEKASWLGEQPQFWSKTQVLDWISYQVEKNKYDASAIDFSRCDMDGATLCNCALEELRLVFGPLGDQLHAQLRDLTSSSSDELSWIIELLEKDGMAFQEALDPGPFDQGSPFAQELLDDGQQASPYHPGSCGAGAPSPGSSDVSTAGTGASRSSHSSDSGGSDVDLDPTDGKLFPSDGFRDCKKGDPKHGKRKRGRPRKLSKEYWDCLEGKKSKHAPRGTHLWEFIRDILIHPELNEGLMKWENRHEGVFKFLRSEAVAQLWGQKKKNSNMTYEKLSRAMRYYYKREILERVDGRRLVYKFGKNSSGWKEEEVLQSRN
The method, boiled down: as §1

Another experiment addresses ETV1 (Homo sapiens, UniProt P50549 1-477). In outline: as §1
In a further experiment the target is T9, ETV3L (Homo sapiens, UniProt Q6ZN32 1-361).
T9 sequence: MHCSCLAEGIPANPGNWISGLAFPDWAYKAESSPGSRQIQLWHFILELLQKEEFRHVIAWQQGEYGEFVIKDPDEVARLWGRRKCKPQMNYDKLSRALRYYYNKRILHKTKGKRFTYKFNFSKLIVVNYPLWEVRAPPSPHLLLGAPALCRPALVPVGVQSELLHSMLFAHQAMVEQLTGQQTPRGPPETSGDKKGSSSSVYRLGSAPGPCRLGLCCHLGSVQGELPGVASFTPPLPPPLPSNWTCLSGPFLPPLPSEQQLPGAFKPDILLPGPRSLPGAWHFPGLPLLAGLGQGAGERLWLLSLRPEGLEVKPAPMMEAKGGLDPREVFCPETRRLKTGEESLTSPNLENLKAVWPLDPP
In outline:
as §1

The next experiment has as its target T10, ETS2 (Homo sapiens, UniProt P15036 1-469).
T10 sequence: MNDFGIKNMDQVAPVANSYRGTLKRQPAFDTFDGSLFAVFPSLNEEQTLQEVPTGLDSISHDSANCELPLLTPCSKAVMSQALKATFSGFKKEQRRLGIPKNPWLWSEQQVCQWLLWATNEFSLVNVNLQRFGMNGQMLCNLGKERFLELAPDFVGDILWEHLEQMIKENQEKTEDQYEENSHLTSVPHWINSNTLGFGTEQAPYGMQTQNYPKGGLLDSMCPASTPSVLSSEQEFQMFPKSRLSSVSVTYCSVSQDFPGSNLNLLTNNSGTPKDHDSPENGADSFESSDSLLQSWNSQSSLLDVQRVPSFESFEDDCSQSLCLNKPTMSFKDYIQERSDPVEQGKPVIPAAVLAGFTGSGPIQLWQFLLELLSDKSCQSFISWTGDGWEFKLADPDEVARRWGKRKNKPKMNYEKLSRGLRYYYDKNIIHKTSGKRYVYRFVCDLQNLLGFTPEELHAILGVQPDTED
The method, boiled down:
as §1

A further experiment deals with T11, SPDEF (Homo sapiens, UniProt O95238 1-335).
T11 sequence: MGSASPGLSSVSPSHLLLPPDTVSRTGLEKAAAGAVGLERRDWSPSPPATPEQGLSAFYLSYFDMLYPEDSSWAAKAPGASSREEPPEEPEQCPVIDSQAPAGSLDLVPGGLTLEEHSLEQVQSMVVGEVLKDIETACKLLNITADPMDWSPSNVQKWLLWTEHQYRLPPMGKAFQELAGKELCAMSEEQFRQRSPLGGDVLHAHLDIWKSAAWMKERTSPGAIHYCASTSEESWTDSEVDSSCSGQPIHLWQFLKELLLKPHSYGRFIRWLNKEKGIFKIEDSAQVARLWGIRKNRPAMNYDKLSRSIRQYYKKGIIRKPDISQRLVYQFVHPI
The method, boiled down: as §1

For a further experiment, the target named is T12, ELF5 (Homo sapiens, UniProt Q9UKW6-2 1-255).
T12 sequence: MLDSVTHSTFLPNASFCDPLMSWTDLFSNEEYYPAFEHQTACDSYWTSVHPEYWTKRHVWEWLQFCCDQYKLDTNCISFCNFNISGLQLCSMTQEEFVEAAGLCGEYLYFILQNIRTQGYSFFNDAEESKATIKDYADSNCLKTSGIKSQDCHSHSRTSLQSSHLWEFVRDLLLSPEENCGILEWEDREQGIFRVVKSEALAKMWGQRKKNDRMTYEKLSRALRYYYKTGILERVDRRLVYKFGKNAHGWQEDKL
In outline:
as §1

The target in a further experiment is ETV6 (Homo sapiens, UniProt P41212 1-452). In outline:
as §1

Sequence of ELF4 (Q99607 whole entry): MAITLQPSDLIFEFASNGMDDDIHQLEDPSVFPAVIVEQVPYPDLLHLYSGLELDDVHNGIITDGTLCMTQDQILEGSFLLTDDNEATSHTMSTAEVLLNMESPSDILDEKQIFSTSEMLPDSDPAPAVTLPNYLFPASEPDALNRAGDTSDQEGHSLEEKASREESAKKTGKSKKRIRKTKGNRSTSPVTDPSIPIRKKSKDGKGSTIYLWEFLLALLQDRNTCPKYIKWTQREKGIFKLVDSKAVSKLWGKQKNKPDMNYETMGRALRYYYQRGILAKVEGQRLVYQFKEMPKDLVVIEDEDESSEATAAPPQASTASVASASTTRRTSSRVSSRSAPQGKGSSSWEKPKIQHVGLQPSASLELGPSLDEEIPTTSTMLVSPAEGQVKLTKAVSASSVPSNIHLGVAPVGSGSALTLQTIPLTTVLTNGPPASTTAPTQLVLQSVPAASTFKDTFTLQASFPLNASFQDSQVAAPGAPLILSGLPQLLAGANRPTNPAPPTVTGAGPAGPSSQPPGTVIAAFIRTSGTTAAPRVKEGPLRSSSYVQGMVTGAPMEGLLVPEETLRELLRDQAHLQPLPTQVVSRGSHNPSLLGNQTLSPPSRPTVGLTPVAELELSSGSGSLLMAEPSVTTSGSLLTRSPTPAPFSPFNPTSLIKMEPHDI
Sequence of ETV1 (P50549 whole entry): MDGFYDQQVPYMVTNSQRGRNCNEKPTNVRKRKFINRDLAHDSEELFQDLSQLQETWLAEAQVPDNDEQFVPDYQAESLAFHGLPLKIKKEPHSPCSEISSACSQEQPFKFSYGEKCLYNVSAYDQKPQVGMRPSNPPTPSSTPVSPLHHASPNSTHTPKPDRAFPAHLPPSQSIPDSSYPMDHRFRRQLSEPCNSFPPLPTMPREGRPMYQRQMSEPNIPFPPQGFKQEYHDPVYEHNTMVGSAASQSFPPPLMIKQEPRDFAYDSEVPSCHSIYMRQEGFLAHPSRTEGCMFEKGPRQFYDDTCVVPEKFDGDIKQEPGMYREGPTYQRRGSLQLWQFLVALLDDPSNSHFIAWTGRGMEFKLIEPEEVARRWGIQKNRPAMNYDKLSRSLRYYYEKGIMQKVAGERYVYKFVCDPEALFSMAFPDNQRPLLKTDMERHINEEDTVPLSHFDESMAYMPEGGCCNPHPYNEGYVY
Sequence of ETV6 (P41212 whole entry): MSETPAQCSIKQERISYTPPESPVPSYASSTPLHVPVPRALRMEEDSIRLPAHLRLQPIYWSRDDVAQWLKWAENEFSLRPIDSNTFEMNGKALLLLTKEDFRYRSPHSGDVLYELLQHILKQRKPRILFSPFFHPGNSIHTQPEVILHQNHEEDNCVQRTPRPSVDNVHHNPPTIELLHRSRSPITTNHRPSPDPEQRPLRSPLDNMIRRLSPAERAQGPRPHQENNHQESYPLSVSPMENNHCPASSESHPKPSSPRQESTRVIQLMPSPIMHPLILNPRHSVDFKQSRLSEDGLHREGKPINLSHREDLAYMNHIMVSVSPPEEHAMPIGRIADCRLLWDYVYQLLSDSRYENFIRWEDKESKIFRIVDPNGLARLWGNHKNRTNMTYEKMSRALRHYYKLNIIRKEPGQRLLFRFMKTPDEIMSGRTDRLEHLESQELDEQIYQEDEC

Turning to AGGCCC, the binding signal in the experiment with FLI1 is 1.01 fold enrichment (6-mer frequency, TF over GST control); in the experiment with SPIC, 1.08 fold enrichment (6-mer frequency, TF over GST control); in the experiment with ETV7, 1.03 fold enrichment (6-mer frequency, TF over GST control); with ETV3, 1.01 fold enrichment (6-mer frequency, TF over GST control).
In the case of GACGAC, the binding signal with FLI1 was 1.01 fold enrichment (6-mer frequency, TF over GST control); with GABPA, 1.05 fold enrichment (6-mer frequency, TF over GST control); with EHF, 1.06 fold enrichment (6-mer frequency, TF over GST control); with ELK3 it was 1.03 fold enrichment (6-mer frequency, TF over GST control); with ELF4, 1.03 fold enrichment (6-mer frequency, TF over GST control); with ELF3, 1.06 fold enrichment (6-mer frequency, TF over GST control). The binding signal was 1.02 fold enrichment (6-mer frequency, TF over GST control) with ETV1; 1.03 fold enrichment (6-mer frequency, TF over GST control) with ETV3L; 1.02 fold enrichment (6-mer frequency, TF over GST control) in the experiment with ETS2; 1.04 fold enrichment (6-mer frequency, TF over GST control) with SPDEF; 1.02 fold enrichment (6-mer frequency, TF over GST control) with ELF5; 1.08 fold enrichment (6-mer frequency, TF over GST control) in the experiment with ETV6.
